Experiment [1] is described as follows: qHTS assay for small molecules that induce genotoxicity in human embryonic kidney cells expressing luciferase-tagged ATAD5 (AID 651632). Further: nearly all actives have a fitted effect of over 15% in size. Further: potency means the concentration at half of the fitted maximal effect. The method in brief: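 ATAD5-luc HEK293T, 2,000 cells/well; cpd or DMSO pin-transferred; 16 hr, 37C/5% CO2; Amplite 30 min RT; luminescence.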
The nature of experiment [2]: qHTS assay for small molecule agonists of the p53 signaling pathway - cell viability (AID 651633; calls by dose curve; further: nearly all actives have a fitted effect of over 30% in size; further: potency means the concentration at half of the fitted maximal effect). The method, boiled down: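 p53RE-bla cells were treated with compound for 16 hours at 37 C. Cytotoxicity was then measured as CellTiter-Glo luminescence after 30 min at room temperature.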
Experiment [3] is described as follows: qHTS assay for small molecule disruptors of the mitochondrial membrane potential - cell viability (AID 720634; calls by dose curve;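 further: human HepG2 liver cancer cells; series mostly up to about 83 µM; nearly all actives have a fitted effect of over 20% in size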). The method, boiled down: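 Cells: HepG2, 2,000/well, attached overnight. Compound 1 hr, 37 C/5% CO2. +m-MPI dye, +CellTiter-Glo 30 min RT. Readout: luminescence (ATP).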
Experiment [4] in a line: qHTS assay to test for compound auto fluorescence at 535 nm (green) in HepG2 cells (AID 720675). Further: potency means the concentration at half of the fitted maximal effect.
Experiment [5] is described as follows: qHTS assay to test for compound auto fluorescence at 460 nm (blue) in HEK293 cells (AID 720678). The method in brief:
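Cells were seeded and left to adhere for 4-5 hr at 37C. Compounds were then pin-transferred. After an overnight incubation at 37C under 5% CO2, intrinsic fluorescence at 405/460 nm was measured and referenced to triamterene.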

The nature of experiment [6]: qHTS assay to test for compound auto fluorescence at 590 nm (red) in HEK293 cells (AID 720679). The method in brief: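 Each well held 2,000 HEK293 cells in medium containing 10% dialyzed FBS. Following 4-5 hr attachment at 37C, 23 nL test compound or DMSO was added; plates sat overnight, and red fluorescence (540/590nm) was recorded.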
Experiment [7] in a line: qHTS assay to test for compound auto fluorescence at 460 nm (blue) in HEK293 cell free culture (AID 720681). The method, boiled down:
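Compounds were added to cell-free DMEM with 10% FBS and fluorescence read directly. The blue channel used 405 nm excitation and 460 nm emission, with triamterene as the reference fluorophore.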

Experiment [8] is described as follows: qHTS assay to test for compound auto fluorescence at 535 nm (green) in HEK293 cell free culture (AID 720682). Further: potency means the concentration at half of the fitted maximal effect. The method in brief: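 Green-label autofluorescence (485 nm excitation, 535 nm emission) measured on compound added to cell-free culture medium (DMEM, 10% FBS). Output is expressed relative to fluorescein.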
Experiment [9] is described as follows: qHTS assay to test for compound auto fluorescence at 590 nm (red) in HepG2 cell free culture (AID 720684). The method in brief: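 Compound was pinned into wells holding MEM with 10% FBS and no cells, and red fluorescence was read at Ex/Em 540/590 nm. Signal is expressed as auto fluorescence equivalency relative to Rose Bengal sodium.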
Experiment [10] can be described thus: qHTS assay to test for compound auto fluorescence at 460 nm (blue) in HepG2 cell free culture (AID 720685). The method in brief:
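Compound (23 nL) or DMSO pinned into cell-free MEM with 10% FBS; blue fluorescence read at 405/460 nm excitation/emission, expressed as auto-fluorescence equivalency to triamterene.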

Experiment [11] is described as follows: qHTS assay to test for compound auto fluorescence at 535 nm (green) in HepG2 cell free culture (AID 720686). Further: potency means the concentration at half of the fitted maximal effect.
Experiment [12] is described as follows: qHTS assay to test for compound auto fluorescence at 460 nm (blue) in HepG2 cells (AID 720687). The method in brief: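 HepG2 cells in MEM with 10% FBS, attached overnight at 37 C, were exposed to compound or DMSO for 1 hr at 37 C, 5% CO2. Blue fluorescence was read at 405/460 nm, with triamterene as reference fluorophore.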
A short description of experiment [13]: qHTS assay for identifying genotoxic compounds that show differential cytotoxicity against isogenic chicken DT40 cell lines with known DNA damage response pathways - wild type cell line (AID 743012). Further: nearly all actives have a fitted effect of over 60% in size. Further: potency means the concentration at half of the fitted maximal effect. The method, boiled down:
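Wild type DT40, 300 cells/well, ~0.5 h settle at 37 C/5% CO2; compounds in DMSO added by pintool; 40 h at 37 C/5% CO2; CellTiter-Glo, 30 min RT; luminescence.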

Experiment [14] is described as follows: qHTS assay for identifying genotoxic compounds that show differential cytotoxicity against isogenic chicken DT40 cell lines with known DNA damage response pathways - Rad54/Ku70 mutant cell line (AID 743015). Further: nearly all actives have a fitted effect of over 60% in size. Further: potency means the concentration at half of the fitted maximal effect.
A short description of experiment [15]: qHTS assay to identify small molecule antagonists of the androgen receptor (AR) signaling pathway - cell viability counter screen (AID 743033; further: nearly all actives have a fitted effect of over 45% in size; further: potency means the concentration at half of the fitted maximal effect).
Experiment [16] in a line: qHTS assay to identify small molecule antagonists of the androgen receptor (AR) signaling pathway using the MDA cell line - cell viability counter screen (AID 743041; further: nearly all actives have a fitted effect of over 45% in size). The method in brief: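 MDA-kb2 AR-luc cells (MMTV-luciferase, AR/GR responsive) treated with compounds plus R1881 agonist for 16 h at 37C. CellTiter-Fluor added at 15.5 h; fluorescence read after 30 min in the same wells.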

The target in another experiment is Aromatase (Homo sapiens) (UniProt P11511). In words: qHTS assay to identify aromatase inhibitors (AID 743083). Further: series mostly up to about 70 µM; nearly all actives have a fitted effect of over 55% in size.
A short description of experiment [17]: qHTS assay to identify aromatase inhibitors - cell viability counter screen (AID 743084).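 Further: cells stimulated with testosterone during compound exposure; nearly all actives have a fitted effect of over 55% in size.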
Experiment [18] has as its target Aryl hydrocarbon receptor (Homo sapiens) (UniProt P35869). Put plainly: qHTS assay to identify small molecule that activate the aryl hydrocarbon receptor (AhR) signaling pathway (AID 743085).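 Further: HG2L7.5c1 human HepG2 liver cells with stably integrated DRE-driven firefly reporter; series mostly up to about 70 µM; nearly all actives have a fitted effect of over 15% in size.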 The method in brief: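 HepG2 cells stably carrying a 20-DRE firefly luciferase reporter (HG2L7.5c1) treated with compound for 24 hr at 37C. Luciferase read by ONE-Glo luminescence, with CellTiter-Fluor viability read first.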

The nature of experiment [19]: qHTS assay to identify small molecule antagonists of the estrogen receptor alpha (ER-alpha) signaling pathway - cell viability counter screen (AID 743074; calls by dose curve;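 further: HEK293 cells carrying ER-alpha-UAS-bla reporter stimulated with 17beta-estradiol; nearly all actives have a fitted effect of over 45% in size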; further: potency means the concentration at half of the fitted maximal effect).

The structures appear in SMILES notation. Results filed as inconclusive are left out. Active and inactive are the calls of the source. Unless noted, the call rests on the fitted dose curve; in most records, active means well fitted curve in the direction sought with a large enough effect in the repeat runs; inconclusive means weak or mixed curves; inactive means no such curve, though single readings can be large; an effect the other way counts as inactive or inconclusive.
Tags describe the fitted curve by direction and shape or compound fluorescence and quenching.

Aromatase (Homo sapiens), sequence (P11511 whole entry, looked up): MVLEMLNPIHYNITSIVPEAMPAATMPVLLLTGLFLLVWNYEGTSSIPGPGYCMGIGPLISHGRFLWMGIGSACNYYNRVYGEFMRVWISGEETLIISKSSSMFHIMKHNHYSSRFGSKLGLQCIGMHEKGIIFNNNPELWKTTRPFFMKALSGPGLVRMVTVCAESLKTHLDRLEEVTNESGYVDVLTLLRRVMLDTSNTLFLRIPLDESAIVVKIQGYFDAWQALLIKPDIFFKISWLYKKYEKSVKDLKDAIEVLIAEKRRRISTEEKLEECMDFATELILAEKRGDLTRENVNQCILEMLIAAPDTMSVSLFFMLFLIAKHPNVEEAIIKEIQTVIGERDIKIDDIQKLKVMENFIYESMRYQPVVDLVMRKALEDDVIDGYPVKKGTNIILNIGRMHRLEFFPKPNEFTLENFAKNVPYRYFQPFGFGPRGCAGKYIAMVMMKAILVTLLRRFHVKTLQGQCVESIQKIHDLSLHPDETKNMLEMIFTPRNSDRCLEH
Aryl hydrocarbon receptor (Homo sapiens), sequence (P35869 whole entry, looked up): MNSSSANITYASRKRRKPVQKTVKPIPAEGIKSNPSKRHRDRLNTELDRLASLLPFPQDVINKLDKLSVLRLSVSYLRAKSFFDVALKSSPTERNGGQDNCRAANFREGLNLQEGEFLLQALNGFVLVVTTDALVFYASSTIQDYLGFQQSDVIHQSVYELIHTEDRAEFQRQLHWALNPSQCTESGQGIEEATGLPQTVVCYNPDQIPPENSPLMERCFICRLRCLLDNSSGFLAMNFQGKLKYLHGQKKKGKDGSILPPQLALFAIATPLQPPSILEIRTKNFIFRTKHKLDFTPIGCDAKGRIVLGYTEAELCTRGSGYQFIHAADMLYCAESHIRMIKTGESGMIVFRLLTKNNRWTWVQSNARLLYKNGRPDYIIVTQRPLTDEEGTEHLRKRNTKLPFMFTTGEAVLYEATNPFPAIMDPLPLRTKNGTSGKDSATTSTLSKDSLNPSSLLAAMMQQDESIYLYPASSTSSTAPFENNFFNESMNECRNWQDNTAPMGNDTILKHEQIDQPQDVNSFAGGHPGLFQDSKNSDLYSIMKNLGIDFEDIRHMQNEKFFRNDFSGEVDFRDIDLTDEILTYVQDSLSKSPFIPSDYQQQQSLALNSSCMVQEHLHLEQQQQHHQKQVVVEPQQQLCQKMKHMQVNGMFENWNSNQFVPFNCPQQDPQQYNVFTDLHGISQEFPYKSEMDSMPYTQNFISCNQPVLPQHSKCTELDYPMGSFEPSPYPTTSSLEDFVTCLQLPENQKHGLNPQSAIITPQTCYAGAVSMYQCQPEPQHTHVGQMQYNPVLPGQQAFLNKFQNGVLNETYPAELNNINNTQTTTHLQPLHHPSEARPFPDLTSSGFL

On to `CCC/C=C/C=C/C(=O)O[C@H]1/C(=C/C(=O)OC)C[C@H]2C[C@H]([C@@H](C)O)OC(=O)C[C@H](O)C[C@@H]3C[C@H](OC(C)=O)C(C)(C)[C@](O)(C[C@@H]4C/C(=C/C(=O)OC)C[C@H](/C=C/C(C)(C)[C@]1(O)O2)O4)O3`, for which the Potency is 0.0047 µM (active) in experiment [1], 0.0038 µM (active) in [13] and 0.0042 µM (active) in [14]. The Potency entry in experiment [2], in experiment [3], in [4], in [5], in [7] and in experiment [8] was “inactive” in each case. Also, the Potency entry (in experiment [10]; in experiment [11]; in [12]; in experiment [15]; in experiment [16]; in the experiment with Aromatase (Homo sapiens)) was “inactive” in each case. Besides, the Potency result in [17] and in [18] was “inactive” in each case. The result in experiment [6] and in [9] was inactive.

As to `CN(C)CCCCCCN(C)C` (tested in a mixture with another compound), the Potency entry in experiment [2], in experiment [3], in experiment [4], in experiment [5], in [7] and in experiment [10] was “inactive” throughout. The Potency entry in experiment [11], in [12], in experiment [13], in [14], in [15] and in experiment [16] was “inactive” throughout. Further, the Potency entry (in the experiment with Aromatase (Homo sapiens); in experiment [17]; in experiment [18]) was “inactive” throughout. For the same compound, the call in experiment [6] and in experiment [9] was inactive.

Consider `COC(=O)[C@@H]1[C@H]2CC[C@@H](C[C@H]1OC(=O)c1ccccc1)N2C`, for which the Potency result in [1], in [2], in experiment [3], in experiment [4], in experiment [5] and in experiment [7] was “inactive” in each case. Also, the Potency entry in [8], in experiment [10], in experiment [11], in [12], in experiment [13] and in [14] was “inactive” each time. For the same compound, the Potency entry (in experiment [15]; in experiment [16]; in [19]; with Aromatase (Homo sapiens); in [17]; in [18]) was “inactive” throughout. In addition, the result in experiment [6] and in experiment [9] was inactive.

Turning to `O=C1OC2(c3cc(Br)c(O)cc3Oc3c2cc(Br)c(O)[c]3[Hg])c2ccccc21` (stereo unspecified), the Potency result in experiment [1], in experiment [2], in experiment [3], in experiment [5], in experiment [7] and in experiment [10] was “inactive” throughout. Further, the Potency entry (in experiment [12]; in experiment [15]; in experiment [16]; in experiment [19]; with Aromatase (Homo sapiens); in experiment [17]) was “inactive” each time. Also, the Potency result in experiment [18] was “inactive”. Besides, the Potency in [4] was 10 µM (active); in experiment [8], 10 µM [fluorescent] (active); in [11] it was 10 µM [fluorescent] (active); in experiment [13], 10.1 µM (active); in experiment [14], 10.1 µM (active).

As for `C[C@]12CC[C@H](O)C[C@H]1CC[C@@H]1[C@@H]2CC[C@]2(C)[C@@H](c3ccc(=O)oc3)C[C@H]3O[C@]132`, the Potency result in [1], in experiment [3], in [4], in experiment [5], in experiment [7] and in experiment [8] was “inactive” each time. The Potency result (in experiment [10]; in experiment [11]; in [12]; with Aromatase (Homo sapiens); in experiment [17]; in experiment [18]) was “inactive” throughout. Also, the Potency in [2] is 0.75 µM (active); in [13], 7.5 µM (active); in [14], 13.3 µM (active); in experiment [15], 1.34 µM (active); in experiment [19], 1.34 µM (active). The call in experiment [6] and in [9] was inactive.

With `C[C@@H](N)C(=O)c1ccccc1`, the Potency result in [1], in [2], in [3], in experiment [4], in experiment [5] and in [7] was “inactive” each time. The Potency result in experiment [8], in [10], in [11], in [12], in [13] and in experiment [14] was “inactive” in each case. Further, the Potency entry (in experiment [15]; in experiment [16]; with Aromatase (Homo sapiens); in experiment [17]) was “inactive” each time. Also, the call in experiment [6] and in experiment [9] was inactive.

Source of the values: PubChem BioAssay (Tox21).
